# B1: unnamed (peptide)
# chain: NAGIRPKFILALNDE
# How the values were obtained:
# Experiment in all cases: SPOT peptide array binding signal intensity (averaged, normalized) (arbitrary units (background-subtracted, floor 0; scale differs between SH3 domains)); higher = stronger binding of the SH3 domain to the peptide
# [1] = biological target: AgAbp1
# In short: (§1)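 The binding signal is the normalized, background-subtracted spot intensity averaged over replicates; its arbitrary units differ between domains. It was obtained by incubating 10 μg/ml GST-fused SH3 domains from four yeast species overnight at 4°C in TBS-based blocking buffer on cellulose membranes with synthetic 15-mer peptides, cysteines replaced by serines, then detecting with anti-GST antibody, HRP anti-mouse secondary and luminol.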
# [2] = biological target: AgBbc1
# In short: as §1
# [3] = biological target: AgBem1-D1
# In short: as §1
# [4] = biological target: AgBzz1-D1
# In short: as §1
# [5] = biological target: AgBzz1-D2
# In short: as §1
# [6] = biological target: AgCyk3
# In short: as §1
# [7] = biological target: AgFus1
# In short: as §1
# [8] = biological target: AgHof1
# In short: as §1
# [9] = biological target: AgHse1
# In short: as §1
# [10] = biological target: AgLsb1
# In short: as §1
# [11] = biological target: AgLsb4
# In short: as §1
# [12] = biological target: AgMyo5
# In short: as §1
# [13] = biological target: AgNbp2
# In short: as §1
# [14] = biological target: AgRvs167
# In short: as §1
# [15] = biological target: AgSho1
# In short: as §1
# [16] = biological target: AgSla1-D1-D2
# In short: as §1
# [17] = biological target: AgSla1-D3
# In short: as §1
# [18] = biological target: CaAbp1-D1
# In short: as §1
# [19] = biological target: CaAbp1-D2
# In short: as §1
# [20] = biological target: CaBbc1
# In short: as §1
# [21] = biological target: CaBem1-D1
# In short: as §1
# [22] = biological target: CaBzz1-D1
# In short: as §1
# [23] = biological target: CaBzz1-D2
# In short: as §1
# [24] = biological target: CaCyk3
# In short: as §1
# [25] = biological target: CaFus1
# In short: as §1
# [26] = biological target: CaHof1
# In short: as §1
# [27] = biological target: CaHse1
# In short: as §1
# [28] = biological target: CaLsb1
# In short: as §1
# [29] = biological target: CaLsb4
# In short: as §1
# [30] = biological target: CaMyo5
# In short: as §1
# [31] = biological target: CaNbp2
# In short: as §1
# [32] = biological target: CaRvs167
# In short: as §1
# [33] = biological target: CaRvs167-3
# In short: as §1
# [34] = biological target: CaSho1
# In short: as §1
# [35] = biological target: CaSla1-D1-D2
# In short: as §1
# [36] = biological target: CaSla1-D3
# In short: as §1
# [37] = biological target: ScAbp1
# In short: as §1
# [38] = biological target: ScBbc1
# In short: as §1
# [39] = biological target: ScBem1-D1
# In short: as §1
# [40] = biological target: ScBzz1-D1
# In short: as §1
# [41] = biological target: ScBzz1-D2
# In short: as §1
# [42] = biological target: ScCyk3
# In short: as §1
# [43] = biological target: ScFus1
# In short: as §1
# [44] = biological target: ScHof1
# In short: as §1
# [45] = biological target: ScHse1
# In short: as §1
# [46] = biological target: ScLsb1
# In short: as §1
# [47] = biological target: ScLsb2
# In short: as §1
# [48] = biological target: ScLsb3
# In short: as §1
# [49] = biological target: ScLsb4
# In short: as §1
# [50] = biological target: ScMyo3
# In short: as §1
# [51] = biological target: ScMyo5
# In short: as §1
# [52] = biological target: ScNbp2
# In short: as §1
# [53] = biological target: ScPex13
# In short: as §1
# [54] = biological target: ScRvs167
# In short: as §1
# [55] = biological target: ScSho1
# In short: as §1
# [56] = biological target: ScSla1-D1-D2
# In short: as §1
# [57] = biological target: ScSla1-D3
# In short: as §1
# [58] = biological target: SpAbp1-D1
# In short: as §1
# [59] = biological target: SpBbc1
# In short: as §1
# [60] = biological target: SpBzz1-D1
# In short: as §1
# [61] = biological target: SpBzz1-D2
# In short: as §1
# [62] = biological target: SpCyk3
# In short: as §1
# [63] = biological target: SpHof1
# In short: as §1
# [64] = biological target: SpHof1-2
# In short: as §1
# [65] = biological target: SpHof1-3
# In short: as §1
# [66] = biological target: SpHse1
# In short: as §1
# [67] = biological target: SpLsb1
# In short: as §1
# [68] = biological target: SpLsb4
# In short: as §1
# [69] = biological target: SpMyo1
# In short: as §1
# [70] = biological target: SpNbp2
# In short: as §1
# [71] = biological target: SpPex13
# In short: as §1
# [72] = biological target: SpRvs167
# In short: as §1
# [73] = biological target: SpSla1-D1-D2
# In short: as §1
# [74] = biological target: SpSla1-D3
# In short: as §1
binder,measurement,setting,value
B1,SPOT peptide array binding signal intensity,[1],≤ 0
same,SPOT peptide array binding signal intensity,[2],2.75
same,SPOT peptide array binding signal intensity,[3],11.5
same,SPOT peptide array binding signal intensity,[4],44
same,SPOT peptide array binding signal intensity,[5],77
same,SPOT peptide array binding signal intensity,[6],7
same,SPOT peptide array binding signal intensity,[7],68
same,SPOT peptide array binding signal intensity,[8],13.8
same,SPOT peptide array binding signal intensity,[9],616
same,SPOT peptide array binding signal intensity,[10],2
same,SPOT peptide array binding signal intensity,[11],25
same,SPOT peptide array binding signal intensity,[12],1
same,SPOT peptide array binding signal intensity,[13],0.5
same,SPOT peptide array binding signal intensity,[14],2.33
same,SPOT peptide array binding signal intensity,[15],9.5
same,SPOT peptide array binding signal intensity,[16],3
same,SPOT peptide array binding signal intensity,[17],4
same,SPOT peptide array binding signal intensity,[18],≤ 0
same,SPOT peptide array binding signal intensity,[19],≤ 0
same,SPOT peptide array binding signal intensity,[20],1.5
same,SPOT peptide array binding signal intensity,[21],1
same,SPOT peptide array binding signal intensity,[22],72
same,SPOT peptide array binding signal intensity,[23],26.2
same,SPOT peptide array binding signal intensity,[24],2
same,SPOT peptide array binding signal intensity,[25],1120
same,SPOT peptide array binding signal intensity,[26],1
same,SPOT peptide array binding signal intensity,[27],6.5
same,SPOT peptide array binding signal intensity,[28],1
same,SPOT peptide array binding signal intensity,[29],≤ 0
same,SPOT peptide array binding signal intensity,[30],27.2
same,SPOT peptide array binding signal intensity,[31],122
same,SPOT peptide array binding signal intensity,[32],1.17
same,SPOT peptide array binding signal intensity,[33],17
same,SPOT peptide array binding signal intensity,[34],222
same,SPOT peptide array binding signal intensity,[35],≤ 0
same,SPOT peptide array binding signal intensity,[36],10.8
same,SPOT peptide array binding signal intensity,[37],≤ 0
same,SPOT peptide array binding signal intensity,[38],≤ 0
same,SPOT peptide array binding signal intensity,[39],1
same,SPOT peptide array binding signal intensity,[40],43
same,SPOT peptide array binding signal intensity,[41],19
same,SPOT peptide array binding signal intensity,[42],54.5
same,SPOT peptide array binding signal intensity,[43],159
same,SPOT peptide array binding signal intensity,[44],≤ 0
same,SPOT peptide array binding signal intensity,[45],628
same,SPOT peptide array binding signal intensity,[46],1.5
same,SPOT peptide array binding signal intensity,[47],≤ 0
same,SPOT peptide array binding signal intensity,[48],≤ 0
same,SPOT peptide array binding signal intensity,[49],≤ 0
same,SPOT peptide array binding signal intensity,[50],2.5
same,SPOT peptide array binding signal intensity,[51],≤ 0
same,SPOT peptide array binding signal intensity,[52],23.5
same,SPOT peptide array binding signal intensity,[53],≤ 0
same,SPOT peptide array binding signal intensity,[54],≤ 0
same,SPOT peptide array binding signal intensity,[55],158
same,SPOT peptide array binding signal intensity,[56],≤ 0
same,SPOT peptide array binding signal intensity,[57],6.5
same,SPOT peptide array binding signal intensity,[58],≤ 0
same,SPOT peptide array binding signal intensity,[59],4
same,SPOT peptide array binding signal intensity,[60],201
same,SPOT peptide array binding signal intensity,[61],≤ 0
same,SPOT peptide array binding signal intensity,[62],2
same,SPOT peptide array binding signal intensity,[63],28.8
same,SPOT peptide array binding signal intensity,[64],19
same,SPOT peptide array binding signal intensity,[65],214
same,SPOT peptide array binding signal intensity,[66],481
same,SPOT peptide array binding signal intensity,[67],≤ 0
same,SPOT peptide array binding signal intensity,[68],≤ 0
same,SPOT peptide array binding signal intensity,[69],≤ 0
same,SPOT peptide array binding signal intensity,[70],16.5
same,SPOT peptide array binding signal intensity,[71],4
same,SPOT peptide array binding signal intensity,[72],3.5
same,SPOT peptide array binding signal intensity,[73],4
same,SPOT peptide array binding signal intensity,[74],≤ 0
